TEAD-YAP inh – TEAD-YAP interaction inhibition, primary screen, TEAD-YAP interaction inhibitor project, luminescence, HEK-TIYL cells; TEAD-Gal4/YAP UAS-luciferase luminescence; inhibition, % at 9.12 µM; 1.4% of 640,000 active; in the data active means inhibition above about 32%;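 further: 0% = median of test compound wells and 100% = reference inhibitor wells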
GPR151 ag – activators of human GPR151, primary screen, cell-based, PathHunter beta-arrestin, luminescence; G-protein coupled receptor 151 (Homo sapiens), Q8TDV0; PathHunter beta-arrestin GPR151 cells; activation, % at 11.2 µM; 1% of 650,000 active; in the data active means activation above about 4.9%;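 further: 0% = median of compound wells and 100% = cells with positive control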
FBW7 activator – FBW7 E3 ligase activators, primary screen, biochemical, AlphaScreen, human; F-box/WD repeat-containing protein 7 (Homo sapiens), Q969H0; AlphaScreen FBW7–phospho-cyclin E peptide binding, activator screen; normalized activity (activation), % at 26.1 µM; 0.13% of 650,000 active; AID 1259310, 2017; in the data active means normalized activity above about 1.9%;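 further: purified mutant Fbw7 with reduced substrate affinity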
Target sequence (Q969H0 whole entry, looked up): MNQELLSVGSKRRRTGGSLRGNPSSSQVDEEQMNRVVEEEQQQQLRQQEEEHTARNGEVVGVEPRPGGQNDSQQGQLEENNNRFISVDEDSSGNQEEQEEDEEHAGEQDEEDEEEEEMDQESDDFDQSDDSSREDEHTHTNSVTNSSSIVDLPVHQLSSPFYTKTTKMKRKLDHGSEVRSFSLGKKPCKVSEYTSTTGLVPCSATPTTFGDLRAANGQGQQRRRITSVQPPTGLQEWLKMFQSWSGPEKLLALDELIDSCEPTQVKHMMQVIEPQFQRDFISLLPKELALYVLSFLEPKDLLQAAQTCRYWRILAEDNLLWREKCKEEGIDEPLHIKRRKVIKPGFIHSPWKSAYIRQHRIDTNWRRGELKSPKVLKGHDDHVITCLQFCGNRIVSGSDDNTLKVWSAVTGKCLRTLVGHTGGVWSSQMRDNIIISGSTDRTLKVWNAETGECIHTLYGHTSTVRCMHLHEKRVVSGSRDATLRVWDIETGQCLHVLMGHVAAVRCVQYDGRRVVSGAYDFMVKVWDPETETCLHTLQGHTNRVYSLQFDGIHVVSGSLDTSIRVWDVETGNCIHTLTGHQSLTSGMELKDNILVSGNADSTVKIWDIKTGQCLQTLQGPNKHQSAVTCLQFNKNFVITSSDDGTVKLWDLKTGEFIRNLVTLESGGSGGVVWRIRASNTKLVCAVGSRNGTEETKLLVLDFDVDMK
MITF inh – MITF inhibitors, primary screen, biochemical, AlphaScreen, human; Microphthalmia-associated transcription factor (Homo sapiens), O75030; AlphaScreen MITF homodimerization, bead proximity signal; inhibition, % at 2.6 µM; 0.91% of 650,000 active; in the data active means inhibition above about 50%;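 further: 0% = vehicle wells with protein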
MITF confirm – MITF inhibitors, retest of hits, confirmation, biochemical, AlphaScreen, triplicate; shares compounds with MITF inh; AlphaScreen MITF homodimerization, biotin/His-MITF beads; inhibition, % at 2.6 µM; 16% of 4,700 active; AID 1259372, 2018;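 active means inhibition above a cutoff derived from the DMSO control wells, cut at about 28% in these data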;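 further: 0% = MITF dimer wells with DMSO only; inhibitors lower the bead chemiluminescence by keeping MITF from dimerizing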
AS interf DR – AlphaScreen optical interference compounds, dose response, counter-screen, biochemical, HTS; shares compounds with MITF inh; IC50, µM; 6% of 480 active; AlphaScreen optical interference counterscreen, cell-free; AID 1259373, 2018; call rule not given here
AlphaScreen intf2 – AlphaScreen optical interference compounds, counter-screen for MITF inhibitor project, biochemical, triplicate | shares compounds with MITF inh | LysRS AlphaScreen counterscreen, signal interference | inhibition, % at 2.6 µM | 7.6% of 4,700 active | AID 1259376, 2018;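 active means inhibition above a cutoff derived from the DMSO control wells, cut at about 30% in these data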
* marks the source's active call; other numbers are inactive results; nt = not tested or not shown. In the library only some 3.5% were active in any assay of this set; here they are far more common.

SMILES	TEAD-YAP inh	GPR151 ag	FBW7 activator	MITF inh	MITF confirm	AlphaScreen intf2	others
CC(=O)CC(=O)Nc1cccc(Cl)c1	-11	1	0	10	nt	nt
C[C@@H](OCc1ccccc1)[C@@H]1NC(=O)[C@H]2CN(C(=O)NC3CCCCC3)CCN2C1=O	-1	3	-1	80*	73*	-7	AS interf DR=>6.5
CCCNc1nc(-c2ccc(N3CCN(C)CC3)cc2)nc2c1ncn2-c1ccsc1	28	-3	0	14	nt	nt
COc1ccc(CCNc2nc(NCCN3CCOCC3)nc3c2ncn3-c2ccsc2)cc1	5	0	0	8	nt	nt
N#C/C(=C\c1nn(-c2ccccc2)c(N)c1C#N)c1ccco1	-57	0	0	59*	83*	-6	AS interf DR=>6.5
COc1ccc(CN2CCN(Cc3ccc(F)cc3)CC2)c(OC)c1OC	1	0	0	60*	2	7
Cc1ccc(OCCOCCN2CCN(C)CC2)c(C)c1	-1	2	0	65*	12	20
COc1ccc(NC(=O)CN(C)C(C)C(=O)N2CCCCC2)cc1 (configuration not stated)	0	2	0	66*	-3	12
CCc1ccc(OCC(=O)N/N=C/c2ccccc2O)cc1	-1	0	0	-20	nt	nt
CCOC(=O)c1c(NC(=O)COC(=O)c2cc[n+]([O-])cc2)sc2c1CCC(C)C2 (configuration not stated)	0	1	0	-3	nt	nt
CCCNc1nc(Nc2ccc3ncccc3c2)ncc1C	-7	-1	0	3	nt	nt
CC(C)c1ccc(Nc2nc(CC(=O)O)cs2)cc1	-20	1	0	-4	nt	nt
COc1ccc(CN2CCN(Cc3ccccc3Br)CC2)c(OC)c1OC	-6	-1	0	81*	18	8
C[C@H]1NC(=O)[C@H]2CN(Cc3ccccc3Cl)CCN2C1=O	-6	0	0	12	nt	nt
COc1ccc(C)cc1NC(=O)CCN1CCOCC1	3	0	0	15	nt	nt
CCCc1[nH]nc2c1C(c1c(OC)cc(OC)cc1OC)C(C#N)=C(N)O2 (configuration not stated)	3	1	0	12	nt	nt
CCCS(=O)(=O)N1CCN(Cc2nc3ccccc3[nH]2)CC1	-7	-1	0	67*	7	20
Brc1ccccc1CN1CCN(Cc2ccco2)CC1	-30	-1	0	78*	-4	11
O=C(NC(=S)NNC(=O)c1ccccc1O)c1cccs1	10	1	0	78*	26	100*
Clc1ccccc1CN1CCN(C2CCCCC2)CC1	-15	1	0	65*	13	15
CN(C)CCCOc1cccc(Oc2ccccc2)c1	1	1	0	62*	1	12
COc1cccc(CC2(C3CCN(Cc4cccc(C)c4)CC3)NC(=O)N(C)C2=O)c1 (configuration not stated)	14	1	0	-1	nt	nt
Cc1cccc(CN2CCN(S(=O)(=O)c3ccccc3[N+](=O)[O-])CC2)c1	5	0	0	59*	45*	10	AS interf DR=>5.1
O=C(Oc1cccnc1)c1ccco1	-11	0	0	9	nt	nt
O=S(=O)(c1cccs1)N1CCN(CC(O)COc2ccccc2F)CC1 (configuration not stated)	-4	-2	0	66*	-15	-2
SMILES	TEAD-YAP inh	GPR151 ag	FBW7 activator	MITF inh	MITF confirm	AlphaScreen intf2	others
COc1ccccc1Nc1nc2nonc2nc1Nc1cccc(Br)c1	21	0	0	2	nt	nt
COc1ccc(Cl)cc1N(CC(=O)Nc1ccc2c(c1)OCO2)S(=O)(=O)c1ccc(C)c([N+](=O)[O-])c1	-17	0	0	4	nt	nt
COCCNCCOc1ccccc1C(C)C	4	1	0	58*	17	42*
OC[C@H]1OC([S-])[C@H](O)[C@@H](O)[C@@H]1O.[Au+] (some centres not stated)	15	0	0	86*	73*	0	AS interf DR=>6.5
c1ccc(-c2cc(N3CCOCC3)nc(-c3ccccn3)n2)cc1	18	3	0	77*	12	11
Clc1ccc(OCCN2CCNCC2)c(Br)c1	13	2	0	65*	-13	-2
COc1cc(C(=O)N2CCN(Cc3ccccc3C)CC2)cc(OC)c1OC	1	-1	0	60*	38*	11	AS interf DR=>5.6
CCOC(=O)C1=C(C)NC2=C(C(=O)C(C(=O)OCC)C(c3ccc(OC)cc3)C2)C1c1cc(OC)c(OC)c(OC)c1 (configuration not stated)	4	4	0	16	nt	nt
C=CCc1cc(Cl)ccc1OCCCN1CCOCC1	11	4	0	71*	-1	7
COc1cccc(OC)c1OCC(O)CN1CCN(c2ccccn2)CC1 (configuration not stated)	4	-2	0	6	nt	nt
O=C(NNC(=S)Nc1ccccc1C(F)(F)F)c1ccccn1	-37	-2	-1	113*	104*	100*
O=C(COc1ccc(Cl)cc1)Nc1nccs1	19	-3	0	1	nt	nt
CCC(C)NS(=O)(=O)c1ccc(NC(=O)CN2CCOCC2)cc1 (configuration not stated)	-8	0	0	54*	3	17
CCCSC1=C(C#N)C(c2ccc3c(c2)OCO3)CC(=O)N1 (configuration not stated)	-6	-1	0	1	nt	nt
Cn1c(=O)cc(N2CCCC2)n(Cc2cccc(C(F)(F)F)c2)c1=O	6	1	0	68*	12	18
CCc1ccc(CNC(=O)CC2C(=O)NCCN2Cc2ccc(OC)c(OC)c2)nc1 (configuration not stated)	2	0	0	-6	nt	nt
CCCCn1nnnc1SCC(=O)Nc1cccc(C(C)=O)c1	-4	0	0	68*	3	5
O=C(CN1C(=O)C(c2ccccc2)Oc2cccnc21)NCc1ccccc1 (configuration not stated)	11	-1	0	8	nt	nt
COc1cc(OC)cc(C(=O)N2CCN(Cc3cc(OC)c(OC)cc3OC)CC2)c1	-2	3	0	49	nt	nt
COCCCNc1nc2c(S(=O)(=O)c3ccccc3)nnn2c2ccccc12	-1	-1	0	6	nt	nt
O=C(CSc1ccc(F)cc1)Nc1nc2c(F)cc(F)cc2s1	-8	0	0	-7	nt	nt
O=C(N1CCCCCC1)C1(S(=O)(=O)c2ccc(Cl)cc2)CC1	11	1	0	62*	3	-1
